Assay results taken from PubChem BioAssay (NCATS).
Results filed as inconclusive are left out. Active and inactive are the calls of the source. Calls follow the shape of the dose curve; as a rule, active = well fitted curve in the direction sought with a large enough effect; inconclusive = small, poorly fitted or top-dose-only effect, or another doubt; inactive = no such curve, though single readings can be large; an effect the other way counts as inactive or inconclusive.

Assays:
HEK293T [1] = assay: qHTS assay to identify novel small-molecules to repurpose for Merkel cell carcinoma treatment (AID 1296009); conditions: MCC and control cell lines, CellTiter-Glo viability, 72 h; at 44.8 µM (top of the series) unless noted; also: nearly all actives have a fitted effect of over 60% in size
Outline: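 Luminescence from CellTiter-Glo, read 10 min after addition at room temperature, reported viability following a 72 hr, 37 degree celsius treatment with NPC or MIPE compounds in titration; values normalized to plate controls.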

C33A = assay: Primary qHTS to identify gynecologic anti-cancer compounds using libraries of approved drugs and bioactive compounds (AID 1345084); conditions: Gynecologic cancer cell panel viability, ATPlite luminescence, 48 h; series mostly up to 57.5 µM; also: % is scaled to controls: 0 for no effect and ±100 for the full control effect; nearly all actives have a fitted effect of over 55% in size
Outline: (§1)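 Five-concentration response, 48 h; readout is ATP-driven luciferase luminescence.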

CAOV3 = assay: as above; conditions: Gynecologic cancer cell panel viability, ATPlite luminescence, 48 h; series mostly up to 57.5 µM
Outline: as §1

CASKI = assay: as above; conditions: Gynecologic cancer cell panel viability, ATPlite luminescence, 48 h; series mostly up to 57.5 µM
Outline: as §1

Es-2 = assay: as above; conditions: Gynecologic cancer cell panel viability, ATPlite luminescence, 48 h; series mostly up to 57.5 µM
Outline: as §1

HeLa = assay: as above; conditions: Gynecologic cancer cell panel viability, ATPlite luminescence, 48 h; series mostly up to 57.5 µM
Outline: as §1

Hek293T [2] = assay: as above; conditions: Gynecologic cancer cell panel viability, ATPlite luminescence, 48 h, control line for the selectivity index; series mostly up to 57.5 µM
Outline: as §1

JEG-3 = assay: as above; conditions: Gynecologic cancer cell panel viability, ATPlite luminescence, 48 h; series mostly up to 57.5 µM
Outline: as §1

SKOV3 = assay: as above; conditions: Gynecologic cancer cell panel viability, ATPlite luminescence, 48 h; series mostly up to 57.5 µM
Outline: as §1

Tov-21-G = assay: as above; conditions: Gynecologic cancer cell panel viability, ATPlite luminescence, 48 h; series mostly up to 57.5 µM
Outline: as §1

Tov112D = assay: as above; conditions: Gynecologic cancer cell panel viability, ATPlite luminescence, 48 h; series mostly up to 57.5 µM
Outline: as §1

OV90 = assay: as above; conditions: Gynecologic cancer cell panel viability, ATPlite luminescence, 48 h; series mostly up to 57.5 µM
Outline: as §1

PA-1 = assay: as above; conditions: Gynecologic cancer cell panel viability, ATPlite luminescence, 48 h; series mostly up to 57.5 µM
Outline: as §1

CC1=C2CC3C(CCC3(C)O)C(C)(O)CC2OC1=O (stereo not drawn)
inactive: outcome (HEK293T [1]) | Potency (C33A) | Potency (CAOV3) | outcome (CASKI) | Potency (Es-2) | Potency (HeLa) | Potency (Hek293T [2]) | Potency (JEG-3) | Potency (SKOV3) | Potency (Tov-21-G) | Potency (Tov112D)

C/C=C(/C)C(=O)OC1C(OC(C)=O)C23C(O)OC4(CCC5C6(C)CCC(OC7OC(C(=O)O)C(O)C(OC8OC(CO)C(O)C(O)C8OC8OC(C)C(O)C(O)C8OC8OCC(O)C(O)C8O)C7OC7OC(CO)C(O)C(O)C7O)C(C)(C)C6CCC5(C)C4(C)CC2OC(C)=O)C3CC1(C)C (stereo not drawn)
inactive: outcome (HEK293T [1]) inactive [at 9.27 µM] | activity change, negative = cytotoxicity (C33A) 8.72% [at 6.55 µM] | activity change, negative = cytotoxicity (CAOV3) 8.69% [at 6.55 µM] | activity change, negative = cytotoxicity (CASKI) 1.53% [at 6.55 µM] | activity change, negative = cytotoxicity (Es-2) 1.17% [at 6.55 µM] | activity change, negative = cytotoxicity (HeLa) -3.79% [at 6.55 µM] | activity change, negative = cytotoxicity (Hek293T [2]) -2.54% [at 6.55 µM] | activity change, negative = cytotoxicity (JEG-3) 2.12% [at 6.55 µM] | activity change, negative = cytotoxicity (OV90) 3.74% [at 6.55 µM] | activity change, negative = cytotoxicity (PA-1) -0.0173% [at 6.55 µM] | activity change, negative = cytotoxicity (Tov-21-G) -4.78% [at 6.55 µM] | activity change, negative = cytotoxicity (Tov112D) 1.18% [at 6.55 µM]

CC(=O)OC1CC2(C)C(CCC(C)C23Cc2c(O)cc4c(c2O3)CNC4=O)C(C)(C)C1O (stereo not drawn)
inactive: outcome (HEK293T [1]) inactive [at 17.4 µM] | Potency (C33A) | Potency (CAOV3) | outcome (CASKI) | Potency (Es-2) | Potency (HeLa) | Potency (Hek293T [2]) | Potency (JEG-3) | Potency (OV90) | Potency (SKOV3) | Potency (Tov-21-G) | Potency (Tov112D)

C/C=C(/C)C(=O)OC1C2OC2C2(CO2)C2C3OC(=O)C(C)C3CCC12C (stereo not drawn)
inactive: outcome (HEK293T [1]) | Potency (C33A) | Potency (CAOV3) | outcome (CASKI) | Potency (Es-2) | Potency (HeLa) | Potency (Hek293T [2]) | Potency (JEG-3) | Potency (OV90) | Potency (PA-1) | Potency (Tov-21-G) | Potency (Tov112D)

C=C[C@@](C)(CCC=C(C)C)O[C@@H]1O[C@H](CO[C@@H]2OC[C@H](O)[C@H](O)[C@H]2O)[C@@H](O)[C@H](O)[C@H]1O
inactive: outcome (HEK293T [1]) inactive [at 17.4 µM] | Potency (C33A) | Potency (CAOV3) | outcome (CASKI) | Potency (Es-2) | Potency (HeLa) | Potency (Hek293T [2]) | Potency (JEG-3) | Potency (OV90) | Potency (PA-1) | Potency (Tov-21-G) | Potency (Tov112D)

COc1cc(Cc2cnc(N)nc2N)c(C(C)C)cc1OC
inactive: outcome (HEK293T [1]) | Potency (C33A) | Potency (CAOV3) | outcome (CASKI) | Potency (Es-2) | Potency (HeLa) | Potency (Hek293T [2]) | Potency (JEG-3) | Potency (PA-1) | Potency (SKOV3) | Potency (Tov-21-G) | Potency (Tov112D)

C=C1CCc2occ(C)c2[C@H]2[C@H]1[C@@]13O[C@@]1(C[C@@H](C)[C@H]3OC(C)=O)[C@H]1O[C@@]21C
inactive: outcome (HEK293T [1]) | Potency (C33A) | Potency (CAOV3) | outcome (CASKI) | Potency (Es-2) | Potency (HeLa) | Potency (Hek293T [2]) | Potency (JEG-3) | Potency (PA-1) | Potency (SKOV3) | Potency (Tov-21-G) | Potency (Tov112D)

COc1ccc2c(c1)N1C(=O)C[C@@]34C=CC[N@+]5([O-])CC[C@H]2[C@H](CC3)[C@@]145
inactive: outcome (HEK293T [1]) | Potency (C33A) | Potency (CAOV3) | outcome (CASKI) | Potency (Es-2) | Potency (HeLa) | Potency (Hek293T [2]) | Potency (JEG-3) | Potency (SKOV3) | Potency (Tov-21-G) | Potency (Tov112D)

COc1cc(C(CO)CO[C@@H]2O[C@H](CO)[C@@H](O)[C@H](O)[C@H]2O)ccc1O (stereo partly drawn)
inactive: outcome (HEK293T [1]) | Potency (C33A) | Potency (CAOV3) | Potency (Es-2) | Potency (HeLa) | Potency (Hek293T [2]) | Potency (JEG-3) | Potency (OV90) | Potency (PA-1) | Potency (SKOV3) | Potency (Tov-21-G) | Potency (Tov112D)

C/C=C(\C)C1C(C)=CC2CCC(OS(=O)(=O)O)C(C)C2C1/C=C/C=C/C(=O)O (stereo not drawn)
inactive: outcome (HEK293T [1]) inactive [at 17.4 µM] | Potency (C33A) | Potency (CAOV3) | outcome (CASKI) | Potency (Es-2) | Potency (HeLa) | Potency (Hek293T [2]) | Potency (JEG-3) | Potency (OV90) | Potency (PA-1) | Potency (Tov-21-G) | Potency (Tov112D)

O=C(O)CC1(O)C(=O)Nc2ccccc21 (stereo not drawn)
inactive: outcome (HEK293T [1]) inactive [at 92 µM] | Potency (C33A) | Potency (CAOV3) | outcome (CASKI) | Potency (Es-2) | Potency (Hek293T [2]) | Potency (JEG-3) | Potency (OV90) | Potency (PA-1) | Potency (SKOV3) | Potency (Tov-21-G) | Potency (Tov112D)

CC(C)C1(O)NC(=O)C(CC2(O)c3ccccc3N3C(=O)C(C)(C)NC32)n2c1nc1ccccc1c2=O (stereo not drawn)
inactive: outcome (HEK293T [1]) inactive [at 17.4 µM] | Potency (C33A) | Potency (CAOV3) | outcome (CASKI) | Potency (Es-2) | Potency (HeLa) | Potency (Hek293T [2]) | Potency (JEG-3) | Potency (OV90) | Potency (SKOV3) | Potency (Tov-21-G) | Potency (Tov112D)

C/C=C/C=C/C=C/C(=O)O[C@@H]1[C@@H](OC)C2=C(C(=O)N(C(CCC(=O)O)C(=O)O)C2)[C@@]2(C)CCCC(C)(C)[C@H]12 (stereo partly drawn)
inactive: outcome (HEK293T [1]) inactive [at 17.4 µM] | Potency (C33A) | Potency (CAOV3) | outcome (CASKI) | Potency (Es-2) | Potency (HeLa) | Potency (Hek293T [2]) | Potency (JEG-3) | Potency (OV90) | Potency (PA-1) | Potency (Tov-21-G) | Potency (Tov112D)

O=C(O[C@@H]1O[C@H](CO)[C@@H](O)[C@H](O)[C@H]1O)c1ccccc1
inactive: outcome (HEK293T [1]) | Potency (C33A) | Potency (CAOV3) | outcome (CASKI) | Potency (Es-2) | Potency (HeLa) | Potency (Hek293T [2]) | Potency (JEG-3) | Potency (OV90) | Potency (SKOV3) | Potency (Tov-21-G) | Potency (Tov112D)

O=C1C[C@@]2(C(=O)N1)C(=O)N(Cc1ccc(Br)cc1F)C(=O)c1cccn12
inactive: outcome (HEK293T [1]) | Potency (C33A) | Potency (CAOV3) | outcome (CASKI) | Potency (Es-2) | Potency (HeLa) | Potency (Hek293T [2]) | Potency (JEG-3) | Potency (OV90) | Potency (PA-1) | Potency (Tov-21-G) | Potency (Tov112D)
